High-throughput results (PubChem BioAssay)
NLRP3 yeast inh: NALP3 inhibition in yeast | Yeast reconstituted NLRP3/ASC/caspase-1, beta-gal luminescence, 24 h | hit rate 0.39% among 330,000 | inhibition, % at 10 µM;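 active = inhibition of 50% or more; inactive = inhibition below 50%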
NALP1 yeast inh: NALP1 inhibition; inhibition, % at 10 µM; AID 2071; hit rate 0.61% among 280,000; S. cerevisiae NALP1/ASC/caspase-1 growth, X-gal OD620, 72 h; in the data active = inhibition mostly above about 24%, no sharp cut-off; inactive = mostly below about 32%
A1 inh: inhibitors of the anti-apoptotic protein A1, read as caspase activation; MEF A1-2A-BIM cells, Caspase-Glo 3/7 luminescence, 3 h; percent of clofoctol response, vehicle zero; hit rate 0.066% among 330,000; caspase activation, % (test concentration not listed);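 active = over half of replicate activation scores above 10%, or exactly half above 10 with the replicate mean above 10; inconclusive = replicate mean below 10 yet half the replicates above 10; inactive = over half of replicates below 10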
Mot1-301 SUMO: SUMOylation pathway inhibition by Mot1-301 growth rescue; growth rescue, % at 18.8 µM; S. cerevisiae Mot1-301 growth rescue, ATP luminescence, 38.5C; percent above DMSO median, 100 means doubled; hit rate 1% among 320,000; AID 2716;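 active = every valid replicate shows activation above 250% relative to neutral control wells; inactive = the rest, any valid replicate at or below 250%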
CHT PAM: human CHT allosteric activation. CHT-expressing cells, membrane potential dye, choline EC20; hits give high values; LV-AA mutant CHT in HEK293 cells. Q9GZV3. B-score at 10 µM. hit rate 0.49% among 310,000;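 active = initial fluorescence not abnormally high and integrated response B-score, plate-corrected, over 3 SD above library mean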
Target sequence (Q9GZV3 whole entry, looked up): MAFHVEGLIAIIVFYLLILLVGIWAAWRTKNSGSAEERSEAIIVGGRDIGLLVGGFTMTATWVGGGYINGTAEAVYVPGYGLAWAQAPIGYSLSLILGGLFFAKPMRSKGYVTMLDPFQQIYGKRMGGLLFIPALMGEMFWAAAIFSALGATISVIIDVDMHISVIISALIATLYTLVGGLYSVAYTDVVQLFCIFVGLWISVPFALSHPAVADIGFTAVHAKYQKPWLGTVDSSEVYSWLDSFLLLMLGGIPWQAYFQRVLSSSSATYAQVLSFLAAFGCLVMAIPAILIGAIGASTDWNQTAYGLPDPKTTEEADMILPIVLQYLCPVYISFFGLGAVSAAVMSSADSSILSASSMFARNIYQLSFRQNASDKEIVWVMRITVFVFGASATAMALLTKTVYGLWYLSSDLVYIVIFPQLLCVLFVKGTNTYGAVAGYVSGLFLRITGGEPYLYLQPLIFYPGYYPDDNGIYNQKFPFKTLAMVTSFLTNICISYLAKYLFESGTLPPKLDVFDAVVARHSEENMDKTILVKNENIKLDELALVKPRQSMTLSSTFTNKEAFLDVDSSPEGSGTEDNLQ
CHT block: inhibitors of human choline transporter CHT. Q9GZV3. CHT-expressing cells, membrane potential dye, choline response; hits give low values. B-score at 10 µM. hit rate 0.86% among 310,000. AID 488975;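 active = B-score over 3 SD under the library average, and starting fluorescence ratio not unusually high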;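 also: choline stimulus applied at its EC90 after an EC20 pre-addition; B-score computed on integrated fluorescence ratio after choline addition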
NALP3 yeast conf: confirmation of NALP3 inhibitors in yeast; shares compounds with NLRP3 yeast inh; yeast expressing human NALP3, luminescence; inhibition, % at 10 µM; hit rate 81% among 1,300; AID 435006; in the data active = inhibition above about 48%
Casp1-ASC yeast: caspase-1-ASC yeast counter-screen hit | shares compounds with NLRP3 yeast inh | yeast expressing Caspase-1-ASC, luminescence counter screen | inhibition, % at 10 µM | hit rate 66% among 1,000 | AID 488784
NALP3 yeast rt: confirmation retest of NALP3 inhibitors in yeast | AID 488794 | hit rate 53% among 1,000 | shares compounds with NLRP3 yeast inh | inhibition, % at 10 µM | yeast expressing human NALP3, luminescence read-out
Large screens that a line does not name were inactive (follow-up assays come after a bar, where shown). Shown are actives, neighbours in structure and some others; about 3% of the full set was active somewhere. Rule as the data show it, unless noted: active = inhibition above about 50%; inactive = the rest.

C[C@]12CCC(=O)C=C1CCC1C2CC[C@@]2(C)C1CC[C@@H]2O (stereo partly drawn)	NLRP3 yeast inh 53 (no result: NALP1 yeast inh, CHT PAM, CHT block) | NALP3 yeast conf 60
CN1/C(=C\C=C\C2=[N+](C)c3ccc4ccccc4c3C2(C)C)C(C)(C)c2ccccc21	NLRP3 yeast inh 53, NALP1 yeast inh 57 | NALP3 yeast conf 53
C[C@]12CCC3C(CC[C@H]4C[C@@H](O)CC[C@]34C)[C@H]1C=CC2=O (stereo partly drawn)	NLRP3 yeast inh 55 (no result: NALP1 yeast inh, CHT PAM, CHT block) | NALP3 yeast conf 60
Nc1c2c(nc3sc4c(c13)CCCC4)CCCC2	NLRP3 yeast inh 71 | NALP3 yeast conf 82 | Casp1-ASC yeast 54 | NALP3 yeast rt 57
CC12CCC3C(CC=C4CC(O)CCC43C)C1C/C(=C\N1CCCC1)C2=O (stereo not drawn)	NLRP3 yeast inh 59 (no result: A1 inh, Mot1-301 SUMO, CHT PAM, CHT block) | NALP3 yeast conf inactive
COc1ccc2nc(NC3=NCCN3)sc2c1	NLRP3 yeast inh 95, NALP1 yeast inh 93 | NALP3 yeast conf inactive
Oc1c(Br)c(Br)c(Br)c(Br)c1Br	NLRP3 yeast inh 66 (no result: NALP1 yeast inh, CHT PAM, CHT block) | NALP3 yeast conf 71 | Casp1-ASC yeast 74 | NALP3 yeast rt 91
C[C@]12CCC(=O)C[C@H]1CC[C@@H]1[C@@H]2CC[C@]2(C)[C@@H](O)CC[C@@H]12	NLRP3 yeast inh 59, CHT block -5.3 (no result: NALP1 yeast inh) | NALP3 yeast conf 73
C[C@]12CC[C@H](O)CC1=CCC1C2CC[C@@]2(C)C1C[C@@H]1CC(=O)O[C@@H]12 (stereo partly drawn)	none (no result: NALP1 yeast inh, CHT PAM, CHT block)
C[C@]12CC[C@H](OS(=O)(=O)O)CC1=CC[C@@H]1[C@@H]2CC[C@]2(C)C(=O)CC[C@@H]12	none (no result: NALP1 yeast inh)
O=C(c1ccc(N2CC3CC(C2)c2cccc(=O)n2C3)c([N+](=O)[O-])c1)N1CCCCC1 (stereo not drawn)	none
C[C@]12CCC3C(CC[C@H]4C[C@@H](O)CC[C@]34C)C1CC[C@@H]2OC(=O)[C@H](N)CCCCN (stereo partly drawn)	NLRP3 yeast inh 66 (no result: NALP1 yeast inh, CHT PAM, CHT block) | NALP3 yeast conf 57
C/C(=N\NC(=O)c1ccccc1O)c1c(O)n(C2CCCCC2)c(=O)[nH]c1=O	none
CCn1nc(-c2ccccc2)nc2c(=O)n(C)c(=O)nc1-2	NLRP3 yeast inh 62, NALP1 yeast inh 42 | NALP3 yeast conf 86 | Casp1-ASC yeast 94 | NALP3 yeast rt 88
COc1ccc(Nc2ncc(C(=O)N3CCC4(CC3)OCCO4)c3ccccc23)cc1	none
CC1(C)C[C@H]2C=C(C=O)[C@]3(C=O)C[C@]3(C)[C@H]2C1	NLRP3 yeast inh 84, NALP1 yeast inh 108, Mot1-301 SUMO 358 | NALP3 yeast conf 63
C[C@]12CC[C@@H](O)CC1=CCC1C2CC[C@@]2(C)C1CC[C@@H]2N (stereo partly drawn)	none (no result: NALP1 yeast inh, CHT PAM, CHT block)
C[C@]12CCC3C(CC[C@H]4C[C@@H](O)CC[C@]34C)C1[C@H]1CN=N[C@H]1[C@@H]2O (stereo partly drawn)	none (no result: NALP1 yeast inh, CHT PAM, CHT block)
CSCCC(NC(=O)CCC(=O)OC1CC[C@H]2[C@@H]3CC[C@H]4CC(=O)CC[C@]4(C)[C@H]3CC[C@]12C)C(=O)O (stereo partly drawn)	none
CC(=O)O[C@H]1C[C@@H]2CC[C@@H]3[C@H](CC[C@]4(C)C(=O)CC[C@@H]34)[C@@]2(C)C[C@@H]1OC(C)=O	none (no result: NALP1 yeast inh)
C[C@]12CC[C@H](N)CC1=CCC1C2CC[C@@]2(C)C1CC[C@@H]2O (stereo partly drawn)	NLRP3 yeast inh 56 (no result: NALP1 yeast inh, CHT PAM, CHT block) | NALP3 yeast conf 56
Cc1nc2c(=O)n(C)c(=O)nc-2n(C)n1	none
CN1/C(=C\C=Nc2ccccc2)C(C)(C)c2ccccc21	none
C=CC1CN2CCC1CC2C(OC(C)=O)c1ccnc2ccc(OC)cc12 (stereo not drawn)	none
COc1ccc(-c2nn(CCC#N)cc2C(=O)Nc2ccccc2)cc1OC	none
Cc1nn(C)c(C)c1/C=C1/CC2C3CC=C4CC(O)CCC4(C)C3CCC2(C)C1=O (stereo not drawn)	none
CC(=O)[C@H]1CC[C@H]2[C@@H]3CC[C@H]4C[C@H](O)CC[C@]4(C)[C@H]3C(=O)C[C@]12C	none
CN(C)C1C(=O)C(C(N)=O)=C(O)C2(O)C(=O)C3=C(O)c4c(O)cccc4C(C)(O)C3C(O)C12 (stereo not drawn)	none
C[C@H]1CC2C3CC=C4C[C@@H](O)CC[C@]4(C)C3CC[C@]2(C)[C@H]1O (stereo partly drawn)	NLRP3 yeast inh 54 (no result: NALP1 yeast inh, CHT PAM, CHT block) | NALP3 yeast conf inactive
CC(=O)C1CCC2C3CCC4CC(O)CCC4(C)C3CCC12C (stereo not drawn)	NLRP3 yeast inh 59 (no result: NALP1 yeast inh) | NALP3 yeast conf 69 | Casp1-ASC yeast 60 | NALP3 yeast rt 58
CC12CCC3C(CC=C4CC5(CCC43C)OCCO5)C1CCC2=O (stereo not drawn)	NLRP3 yeast inh 62 | NALP3 yeast conf 75
C[C@]12CCC3C(CC[C@H]4C[C@@H](O)CC[C@]34C)C1C[C@@H](Br)[C@H]2O (stereo partly drawn)	NLRP3 yeast inh 58 (no result: NALP1 yeast inh, CHT PAM, CHT block) | NALP3 yeast conf 50
C[C@]12CC[C@H](O)C[C@@H]1CC[C@@H]1[C@@H]2CC[C@]2(C)C(=O)CC[C@@H]12	NLRP3 yeast inh 67 | NALP3 yeast conf 62 | Casp1-ASC yeast 62 | NALP3 yeast rt inactive
Cn1c(O)c(C(=N)COc2cccc(Cl)c2)c(=O)n(C)c1=O	none
CC(=O)OCC(=O)[C@H]1CC[C@H]2[C@@H]3CC[C@H]4C[C@H](O)CC[C@]4(C)[C@H]3C(=O)C[C@]12C	NLRP3 yeast inh 56 (no result: NALP1 yeast inh) | NALP3 yeast conf 71 | Casp1-ASC yeast 53 | NALP3 yeast rt 53
COC(=O)C1=C(c2ccc(OC)c(OC)c2)C[C@@H]2CC[C@H]1N2C(=O)NCc1cc(C)oc1C(F)(F)F	none (no result: NALP1 yeast inh, CHT PAM, CHT block)
COC(=O)C1=C(c2ccc(OC(F)(F)F)cc2)C[C@@H]2CC[C@H]1N2C(=O)NCCOc1ccccc1Cl	none (no result: NALP1 yeast inh, CHT PAM, CHT block)
COc1ccc(CNC(C)Cc2cccs2)cc1 (stereo not drawn)	none
CCN(CC)CCN=Cc1c(O)n(Cc2ccccc2)c(=O)[nH]c1=O	A1 inh inconclusive
C[C@@H]1CC2C3CC=C4C[C@@H](O)CC[C@]4(C)C3CC[C@]2(C)[C@H]1O (stereo partly drawn)	NLRP3 yeast inh 57 (no result: NALP1 yeast inh, CHT PAM, CHT block) | NALP3 yeast conf inactive
